According to PubChem BioAssay (NCI):
The panel holds about 83,000 compounds, 20% with a hit somewhere; the sample as a whole holds those more often.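 Percent growth is the endpoint: 0 to 100 indicates growth inhibition (40 means 60% inhibition), 0 means no net growth, and negative values indicate cell death.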 Values without a mark were called inactive. The source made the active and inactive calls. Rule for the calls: active = growth percent below 10; inactive = the rest.

Columns and labels:
Assay in all cases: NCI-60 one-dose screen, 48 h (100 = growth as untreated, 0 = no growth, -100 = all killed)
Conditions in all cases: 10 µM unless noted
[1] = tested on: NCI-H23 lung
[2] = tested on: NCI-H226 lung
[3] = tested on: NCI-H322M lung
[4] = tested on: HOP-62 NSCLC
[5] = tested on: NCI-H460 lung
[6] = tested on: HOP-92 NSCLC
[7] = tested on: NCI-H522 lung
[8] = tested on: A549/ATCC NSCLC
[9] = tested on: 786-0 renal
[10] = tested on: COLO 205 colon
[11] = tested on: DU-145 prostate
[12] = tested on: K-562 leukemia
[13] = tested on: MALME-3M melanoma
[14] = tested on: MDA-MB-231 breast
[15] = tested on: SF-268 CNS
[16] = tested on: SF-295 CNS
[17] = tested on: SF-539 CNS
[18] = tested on: UACC-257 melanoma
[19] = tested on: RXF 393 renal

SMILES	growth [1]	growth [2]	growth [3]	growth [4]	growth [5]	growth [6]	growth [7]	growth [8]	growth [9]	growth [10]	growth [11]	growth [12]	growth [13]	growth [14]	growth [15]	growth [16]	growth [17]	growth [18]	growth [19]
Cc1nc(Nc2ccc(NC(=S)Nc3ccccc3)cc2)nc2nc(Nc3ccc(S(=O)(=O)O)cc3)[nH]c(=O)c12	95.8%	123%	122%	105%	108%	75.7%	86.9%	111%	103%	113%	145%	71%	104%	94.4%	106%	113%	132%	136%	
Cc1nc(Nc2ccc(N)cc2)c2ccccc2n1	86.8%	97.6%	117%	104%	102%	109%	80.8%	103%	107%	92.2%	117%	74.5%	97.6%	93.9%	106%	95.8%	96%	104%	
COc1ccc(/C=C2\COc3ccc(O)cc3C2=O)cc1OC	105%	97%	90.4%	76%	67.6%	59.1%	35.2%	91.2%	88.2%	93.9%	65.7%	8.84% (active)	92.6%	87.5%	93.1%	103%	83.2%	80.2%	
CC(=O)Nc1ccc(-c2cc3c(NCc4ccc(F)cc4)ncnc3s2)cc1	77.5%	78.4%	82.7%	58%	77.3%	76%	56.6%	83.9%	82.7%	106%	86.3%	86.8%	59.5%	83%	68%	82.6%	56.6%	86.8%	
O[C@H]1CO[C@H]2[C@@H]1OC[C@@H]2Oc1ccc(Nc2nc(Nc3ccc(F)c(Cl)c3)ncc2F)cc1Cl	101%	96.9%	101%	118%	106%	101%	98.4%	102%	97.7%	116%	117%	115%	100%	95.4%	103%	92.1%	95%	106%	
Cc1nc(Nc2ccc(S(=O)(=O)Nc3cc(C)on3)cc2)c2ccccc2n1	107%	99.7%	104%	101%	112%	89%	86.3%	108%	98.3%	116%	112%	99.9%	93.2%	108%	99.5%	95.4%	97.6%	103%	
CCCCC1COc2cccc3c(SCC(=O)N(C)c4cccc(Cl)c4)cc[n+]1c23 (stereo not drawn)	99.9%	103%	107%	109%	113%	113%	96.9%	109%	107%	110%	120%	97.8%	104%	101%	118%	99.3%	97.5%	113%	
O[C@H]1CO[C@H]2[C@@H]1OC[C@@H]2Oc1ccc(Nc2ccnc(Nc3ccc(O[C@H]4CO[C@H]5[C@@H]4OC[C@@H]5O)c(Cl)c3)n2)cc1Cl	-1.73% (active)	4.09% (active)	-4.12% (active)	-28.9% (active)	1.27% (active)	-20% (active)	-4.53% (active)	21.7%	24.7%	12%	7.26% (active)	5.05% (active)	13.2%	21.8%	16.4%	7.74% (active)	8.89% (active)	31.8%	
COc1ccc(-n2sc(=O)n(Cc3ccc(COC(=O)C(C)c4ccc(CC(C)C)cc4)cc3)c2=O)cc1 (stereo not drawn)	78.1%	68.2%	94.9%	66.8%	76.4%	19.2%	-32.9% (active)	80.8%	57.3%	-10.9% (active)	43.9%	-11.6% (active)	-49.4% (active)	62.4%	71.9%	97.2%	26.8%	54.9%	
Clc1ccc(/C=C/c2nc(Nc3ccc(Cl)cc3)c3ccccc3n2)cc1	93.1%	92.6%	96.4%	120%	103%	107%	90.8%	102%	102%	112%	118%	103%	105%	93.7%	102%	100%	96.1%	98.9%	
COc1cc2oc(-c3cccc(C(=O)Nc4ccc(C#N)cc4)c3)cc(=O)c2c(O)c1OC	38.2%	21.2%	72.7%	-31.8% (active)	18.9%	79.2%	61.2%	37.4%	70.4%	39.9%	34.2%	66.4%	47.7%		50%	36.8%	82.4%	88.9%	102%
COc1ccc(/C(C)=C(\c2ccc(Cl)cc2)c2ccc(OCCCN(C)C)cc2)cc1F	78.1%	98%	67.6%	52.8%	-3.98% (active)	92%	77%	57.2%	62.2%	7.6% (active)	73.5%	-0.587% (active)	17.2%	73.7%	81.8%	53.5%	44.9%	17.1%	
O=C1/C(=C/c2ccc([N+](=O)[O-])cc2)COc2ccc(O)c(O)c21	11.1%	50.9%	42.7%	4.16% (active)	-17.2% (active)	-4.37% (active)	-52.7% (active)	34.5%	-60.5% (active)	16.3%	-19.1% (active)	5.31% (active)	-44.2% (active)	-27.1% (active)	-25.3% (active)	83.7%	-91.6% (active)	40.3%	
CCN(CC)CCOc1ccc(/C(=C(\C)c2ccc(F)c(OC)c2)c2ccc(Cl)cc2)cc1	25.6%	75.7%	65.7%	-4.66% (active)	-54.2% (active)	20.4%	26.9%	30.7%	-64.9% (active)	-58.6% (active)	41.3%	-7.49% (active)	-81.6% (active)	27.9%	53%	-21.6% (active)	-68.3% (active)	12.3%	
COc1ccc(/C(C)=C(\c2ccc(Cl)cc2)c2ccc(OCCN3CCCCCC3)cc2)cc1F	54.1%	71%	83.3%	36.3%	8.63% (active)	73.3%	65.9%	55%	4.15% (active)	22.3%	67.5%	1.96% (active)	-3.61% (active)	55.1%	68.3%	-7.79% (active)	24.5%	39%	
O=C1/C(=C/c2ccccc2[N+](=O)[O-])COc2ccc(O)c(O)c21	-4.09% (active)	-8.66% (active)	33.3%	30.3%	0.563% (active)	-9.78% (active)	-45.2% (active)	30.8%	10.6%	-32.6% (active)	2.13% (active)	4.47% (active)	-31.6% (active)	-16.7% (active)	0.467% (active)	58.3%	-69.4% (active)	-8.55% (active)	
